# Assay results as given in PubChem BioAssay (Tox21).
# Inconclusive results are not listed. Entries that show only a call come without a potency. Values without a mark were called inactive. Active and inactive are the calls of the source. The call rests on the fitted dose curve; in most records, active means well fitted cell-killing curve with a large enough effect in the repeat runs; inconclusive means weak or mixed curves, or effect the other way; inactive means flat fitted curve, though single readings scatter.
# Assay: cAMP Responsive Elements (CRE) small molecule antagonists, cell-based qHTS assay: qHTS cell viability counter screen (AID 2060913); further: nearly all actives have a fitted effect of over 40% in size
# Details: CRE-bla HEK293T viability, CellTiter-Glo luminescence, 5 h; series mostly up to 92.4 µM
# How it was run: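 Cytotoxicity counter screen multiplexed with the CRE-bla antagonist read: HEK293T cells in DMEM with dialyzed FBS and 25 mM HEPES were treated 3 hrs under 0.25 uM final NKH477, then viability measured by CellTiter-Glo luminescence.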
# Potency means the concentration at half of the fitted maximal effect.
SMILES,Potency,"viability change, negative = cytotoxic"
CN1CCOCC1,inactive,–
CC1=Nc2ccc3ccccc3c2C1(C)C,inactive,–
C=C(C)C(N)=O,inactive,–
CCCCCCCCCCCCCCCCC(C(=O)O)C(O)(CC(=O)O)C(=O)O (stereo not given),inactive,–
Nc1ccn([C@H]2CC[C@@H](CO)O2)c(=O)n1,inactive,–
CCCCCCC(O)CCOC(C)=O (stereo not given),inactive,–
CCC1C(=O)OCC1Cc1cncn1C (stereo not given),inactive,–
CN(C[C@@H](CC[N+]12CCC(C3CCCCC3)(CC1)CC2)c1ccc(Cl)c(Cl)c1)C(=O)c1cc(C(F)(F)F)cc(C(F)(F)F)c1,54.5 µM (active),–
CCn1c(=O)c2c(nc(/C=C/c3ccc(OC)c(OC)c3)n2C)n(CC)c1=O,inactive,–
Brc1ccc(-c2ccccc2)cc1,inactive,–
NC(N)=O,inactive,–
O=C1c2ccccc2C(=O)c2cc(Cl)ccc21,–,-0.399% [at 8.39 µM]
CCCCC/C=C/CC(=O)OC,inactive,–
Cc1cc(C)c(C(=O)O)c(C)c1,inactive,–
CCCCC(CC)C(=O)O (stereo not given),inactive,–
CN1C(=O)N(c2ccccc2Br)Cc2cnc(Nc3ccc4c(c3)OCC(CO)O4)nc21 (stereo not given),inactive,–
CCCCCCCCCCCCS(=O)(=O)Cl,–,11.7% [at 18.9 µM]
CCNc1nc(NC(C)CC)nc(OC)n1 (stereo not given),inactive,–
COc1cc(CNC(=O)CCCC/C=C/C(C)C)ccc1O,inactive,–
O=NN(CCCl)C(=O)NC1CCCCC1,inactive,–

SMILES,Potency,"viability change, negative = cytotoxic"
O=C(c1ccc(Cl)cc1)c1ccc(Cl)cc1,inactive,–
CC(=O)OC/C=C(\C)CC/C=C(\C)CCC=C(C)C,inactive,–
N=c1nc(N2CCCCC2)cc(N)n1O,inactive,–
COC(=O)NCCC[Si](OC)(OC)OC,inactive,–
NCCOCCOCCN,inactive,–
CCc1ccccc1,inactive,–
CCC(C)OC(C)CC (stereo not given),inactive,–
SC1CCCC1,inactive,–
CC(C)CCCCCOC(=O)CCS,inactive,–
CCCC(=O)O[C@]1(C(=O)CO)CC[C@H]2[C@@H]3CCC4=CC(=O)CC[C@]4(C)[C@H]3[C@@H](O)C[C@@]21C,inactive,–
CCOC(=O)[C@H](CCc1ccccc1)N[C@@H](C)C(=O)N1[C@H](C(=O)O)C[C@@H]2CCC[C@@H]21,inactive,–
OC1CCCC1,inactive,–
CCOc1ccc2nc(S(N)(=O)=O)sc2c1,inactive,–
Cc1cc(S(=O)(=O)O)c(N)cc1Cl,inactive,–
CC(C)(C#N)c1cc(Cn2cncn2)cc(C(C)(C)C#N)c1,inactive,–
COc1cc(C)cc(O)c1,inactive,–
CN(C)CCCOC1(Cc2ccccc2)CCCCCC1,inactive,–
C[C@@H](O)[C@H]1C(=O)N2C(C(=O)O)=C([C@H]3CCCO3)S[C@H]12,inactive,–
CC(C)(O)c1ccccc1CC[C@@H](SCC1(CC(=O)O)CC1)c1cccc(/C=C/c2ccc3ccc(Cl)cc3n2)c1,inactive,–
CCCCN(CCCC)C(=O)N(CCCC)CCCC,inactive,–
